Screening data as filed in PubChem BioAssay.
p53 reactivator: re-activators of mutant p53; H1299 p53-A138V BP100-luciferase reporter, luminescence, 24 h; Potency, µM (doses to about 92.2 µM), hits mostly activators; hit rate 0.063% among 320,000; also: nearly all actives have a fitted effect of over 45% in size
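H1299 (p53-null), stable ts p53-A138V + BP100-Luc; 1000 cells/well, Opti-MEM/10% FBS; cpd 4 pt, 1:5; 24 h, 37 deg C, 5% CO2; detection reagent 10 min RT; luminescence.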
Giardia killer: kills Giardia lamblia; Giardia lamblia trophozoite viability; activity change, % at 7.66 µM, hits read low; hit rate 0.15% among 340,000; in the data active = activity change below about -80%; inconclusive = between about -30% and that limit;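 also: parasites exposed to compound for two days anaerobically before the ATP read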
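Compounds were tested on trophozoites seeded at 100 cells/well and held 48 hrs at 37 deg C anaerobically. An ATP-based luminescent kit measured the remaining live cells.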
B2AR arrestin: beta2AR (human) beta-arrestin recruitment activity; P07550; beta-arrestin recruitment to beta2AR, cell-based reporter; Potency, µM (series often up to 46.1 µM), most hits filed as activators; hit rate 0.02% among 330,000; AID 492947; also: nearly all actives have a fitted effect of over 65% in size
ClpP mod: qHTS Assay for Activators of ClpP; ATP-dependent Clp protease proteolytic subunit (Bacillus subtilis (strain 168)), P80244; purified B. subtilis ClpP, FRET peptide cleavage, 20 min; Potency, µM (doses to about 57.5 µM); hit rate 1.9% among 340,000; AID 651965, 2013; active = well fitted falling curve with a large enough effect; inconclusive = small, poorly fitted or top-dose-only effect; inactive = no such curve, though single readings can be large or run the other way; also: the source files actives as falling curves though it sought activators and does not explain the sign; nearly all actives have a fitted effect of over 65% in size
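FRET quenching reversal measured ClpP activation: 10 microg/mL B. subtilis ClpP at pH 8 with the FRET-FV decapeptide, read at 430 nm after 320 nm excitation. The 20-min minus 0-min signal was scaled between DMSO/no-enzyme wells and ADEP (5.8 microM final).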
Mito fusion act: inhibitors of mitochondrial division or activators of mitochondrial fusion; S. cerevisiae fusion-defective mutant growth rescue, CellTiterGlo 48 h; Potency, µM (series often up to 46.1 µM), most hits filed as activators; hit rate 0.23% among 320,000; AID 485298; also: nearly all actives have a fitted effect of over 45% in size
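Read-out: ATP-based luminescence (CellTiterGlo, 10 min ambient) reporting growth of fusion-defective ts yeast after 48 hours at 37C on glycerol/ethanol YPEG medium in the presence of compound.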
uPA generation: inhibitors of cell surface uPA generation; cell surface uPA generation assay, qHTS; Potency, µM (doses to about 38.3 µM), most hits filed as inhibitors; hit rate 0.31% among 330,000; active = well fitted inhibition curve with a large enough effect; inconclusive = small, poorly fitted or top-dose-only effect; inactive = no such curve, though single readings can be large or run the other way; tested in mouse RAW 264.7 cells; also: nearly all actives have a fitted effect of over 55% in size
Hits are given with their value; - = inactive; ? = inconclusive; . = not tested or not shown. Sampled rows, rich in hits. Any-hit rate of the full collection: about 2.1%. Unless noted, calls follow the shape of the dose curve; as a rule, active = well fitted curve in the direction sought with a large enough effect; inconclusive = small, poorly fitted or top-dose-only effect, or another doubt; inactive = no such curve, though single readings can be large; an effect the other way counts as inactive or inconclusive.

SMILES | p53 reactivator | Giardia killer | B2AR arrestin | ClpP mod | Mito fusion act | uPA generation
COc1ccc2c(C)c(CCC(=O)NCc3ccc(C)cc3)c(=O)oc2c1 | . | . | . | - | . | .
O=S1(=O)CCN2C=C(Br)C=C(Br)C2=N1 | - | - | - | 25µM | - | .
CCN(Cc1ccccc1)c1ccc(/C=N/N=C(N)N)cc1 | - | - | - | 25µM | - | -
Cc1cccc(C)c1NC(=O)c1sc(-n2nc(C)c(Cc3ccccc3)c2C)nc1C | . | . | . | - | . | .
Nc1nc(N2CCCCC2)nc2ccccc12 | ? | - | - | 17.8µM | - | -
CCN(CC)c1ccc(/C=C(/C#N)c2nc3ccccc3[nH]2)c(OC(C)C)c1 | - | - | - | - | - | 10µM
c1ccc(CSc2nnc(-c3cccs3)o2)cc1 | ? | - | - | - | - | -
COc1ccc(-n2nnnc2/C=C/Nc2cc(C(F)(F)F)ccc2OC)cc1 | - | - | - | 28.2µM | - | -
COc1cc(-c2nnc(-c3ccccc3)o2)cc(OC)c1OC | - | - | - | ? | - | -
O=C(CSc1ncc(-c2ccccc2)[nH]1)Nc1cccc(Br)c1 | . | . | . | - | . | .
COc1ccc(-n2cnc3c(sc4nccc(N(C)C)c43)c2=O)cc1 | - | - | - | 14.1µM | - | -
CCCC1C2CN(C(C)C)CC=C2C(C#N)=C(N)C1(C#N)C#N (centres undefined) | - | - | - | 28µM | - | -
CCOC(=O)c1cc(Cl)c2c(ccc3ccccc32)n1 | . | . | . | - | . | .
COc1cccc2c1cc1c(=O)n(CC(=O)N3CCN(c4cccc(C(F)(F)F)c4)CC3)nc(C)n12 | . | . | . | 16µM | . | .
COc1ccc(NC(=O)C2CCCO2)cc1 (centres undefined) | - | - | - | - | - | -
CCOC(=O)c1ccc2nc(C)c3c(c2c1)OC(C)C3 (centres undefined) | - | - | - | 32µM | - | -
CCCc1nn(C)c2c(=O)[nH]c(-c3ccccc3OCC)nc12 | - | - | - | 20µM | - | -
O=C(N/N=C/c1ccco1)c1cccc(N2CCCC2=O)c1 | ? | - | - | 28.2µM | - | -
CCn1c2ccccc2c2cc(/C=N/NC(=O)c3ccccc3)ccc21 | - | - | - | 22µM | - | -
C=CCN(CC=C)C(=O)Cc1ccc(F)cc1 | - | - | - | - | - | -
O=C(/C=C/c1ccc(Cl)c(Cl)c1)NCc1ccco1 | - | - | - | - | - | -
O=C(Cn1ncc2c([nH]c3ccccc32)c1=O)NCc1cccc(Cl)c1 | . | . | . | - | . | .
O=C(Nc1ccccc1F)c1ccc([N+](=O)[O-])s1 | ? | ? | - | - | - | .
C=CCn1c(SCC(=O)N2CCOCC2)nc2sc(CC)cc2c1=O | - | - | - | - | . | -
Cc1ccc(O)c(NC(=O)c2ccccc2-c2ccccc2C(=O)O)c1 | - | - | - | 25.1µM | - | -
SMILES | p53 reactivator | Giardia killer | B2AR arrestin | ClpP mod | Mito fusion act | uPA generation
Cn1c2ccccc2c2cc(/C=N/NC(=O)c3cc(O)cc(O)c3)ccc21 | - | - | - | - | - | -
COc1cc(/C=C(\CC(=O)O)c2nc3ccccc3s2)cc(OC)c1O | - | - | - | - | - | -
Nc1ccc(-c2cc3ccccc3c(=O)o2)cc1 | - | - | - | - | . | ?
Cc1ccc(S(=O)(=O)c2c(N)n(Cc3ccco3)c3nc4ccccc4nc23)cc1 | - | - | - | 14.1µM | - | -
CCOC(=O)C1CCN(C(=O)Cn2nc(C)n3c(cc4c(OC)cccc43)c2=O)CC1 | . | . | . | 2.8µM | . | .
COC(=O)c1ccc(Cl)cc1NC(=O)N1CC=C(c2c[nH]c3ccccc23)CC1 | . | . | . | 28µM | . | .
COc1ccc(CCCc2nnc(SCC(=O)Nc3ccc(F)cc3)o2)cc1C | . | . | . | - | . | .
O=C(Nc1cccn(Cc2ccc(F)cc2)c1=O)NC1CCCCC1 | - | - | - | 17.8µM | - | -
Cc1cc(C)nc(NC(=S)NC(=O)c2ccccc2F)n1 | . | - | . | . | . | -
Cc1c(C)n(Cc2ccccc2)c2ccc(C(=O)NCC(C)c3ccccc3)cc12 (centres undefined) | . | . | . | 20µM | . | .
COc1ccc(C)c2sc(N(Cc3cccnc3)C(=O)C3CCCCC3)nc12 | . | . | . | - | . | .
CCN1CCN(c2cc(-c3ccccc3)nc3cc(-c4cccc(F)c4)nn23)CC1 | - | - | - | 25µM | - | -
CCc1ccccc1NC(=O)c1nn(-c2ccc(C)cc2)c(=O)c2c1c1ccccc1n2C | . | . | . | - | . | .
CCC(=NCc1ccccc1)C1=C(O)C(C(=O)OC)C(C)(C)CC1=O (centres undefined) | - | - | - | 3.16µM | - | -
O=C(Oc1ccc(Cl)c2cccnc12)N1CCOCC1 | ? | - | - | 32µM | - | -
CC(C)Cn1cc(C(=O)NCCCOC(C)C)c2c3ccccc3n(C)c2c1=O | - | - | - | 28.2µM | - | -
O=C(NCc1ccc(F)cc1)c1ccc(NC(=O)N2CC3CCCN3c3ccccc32)cc1 (centres undefined) | . | . | . | - | . | .
Cc1ccc(NC(CC(=O)c2ccccc2)c2ccc(F)cc2)cc1 (centres undefined) | ? | - | - | - | - | .
CC1=C(C(=O)NCc2cccc(Cl)c2)C2(CCCCCC2)OC1=O | . | . | . | - | . | .
CN(CCCNC(=O)Cn1ncc2c([nH]c3ccccc32)c1=O)Cc1ccccc1 | . | . | . | - | . | .
COc1ccc(CC(=O)N2CCN(c3ccccn3)CC2)cc1 | - | - | - | 20µM | - | -
O=c1onc2cnc3ccccc3n12 | . | . | . | . | 9.2µM | .
COc1cccc(CNC(=O)c2ccc(-n3c(C)cc4c3CCCC4)cc2)c1 | . | . | . | - | . | .
COc1ccc(N2C(=O)C(Cl)=C(Nc3ccccc3OC)C2=O)cc1 | - | - | - | - | - | -
CCOC(=O)c1c(-c2ccc(Cl)cc2)cn2ccccc12 | - | - | - | 31.6µM | - | -
O=C(COCc1cc(-c2cccs2)on1)NCc1cccc(Cl)c1 | . | . | . | - | . | .
CC1CCN(C(=O)c2cccc(S(=O)(=O)N3CCN(c4ccccc4)CC3)c2)CC1 | - | - | - | - | 17.8µM | -
COC(=O)c1ccc(C2CC(=O)NC3=C2C(=O)CCC3)cc1 (centres undefined) | - | - | - | - | - | -
CCC(c1nnnn1CCOC)N(Cc1cc2c(C)cc(C)cc2[nH]c1=O)CC1CCCO1 (centres undefined) | - | - | - | 28.2µM | - | .
